# Screening data as filed in PubChem BioAssay.
# An excerpt weighted towards active compounds, which were near 1.8% of everything screened.
# SUMO HTRF inh: inhibitors of in vitro SUMOylation cascade, primary screen, biochemical, HTRF, uHTS; AID 2006, 2009; HTRF SUMOylation assay, SAE1/SAE2 + UBC9; SUMO-conjugating enzyme UBC9 (Homo sapiens), P63279; inhibition, % at 35 µM; actives 0.36% (n = 290,000); in the data active means inhibition above about 50%, passing the limit was not always enough
# PHOSPHO1 inh: PubChem AID 1565; Phosphoethanolamine/phosphocholine phosphatase (Homo sapiens), Q8TCT1; recombinant PHOSPHO1, absorbance phosphatase assay; inhibition, % at 13.3 µM; actives 1.1% (n = 290,000); in the data active means inhibition above about 60%
# Target sequence (Q8TCT1 whole entry, looked up): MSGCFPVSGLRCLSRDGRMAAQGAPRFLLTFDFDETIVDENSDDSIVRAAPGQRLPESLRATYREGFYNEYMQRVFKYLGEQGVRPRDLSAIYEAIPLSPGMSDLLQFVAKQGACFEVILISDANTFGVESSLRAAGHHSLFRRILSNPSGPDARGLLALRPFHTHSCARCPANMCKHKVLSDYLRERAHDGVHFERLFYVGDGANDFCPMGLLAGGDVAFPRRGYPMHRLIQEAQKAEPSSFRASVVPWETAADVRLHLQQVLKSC
# NadD block: inhibitors of S. aureus NadD, primary screen, biochemical, colorimetric, uHTS. Nicotinate-nucleotide adenylyltransferase NadD (Staphylococcus aureus N315). purified NadD enzyme, colorimetric absorbance read-out. inhibition, % at 20 µM. actives 0.78% (n = 360,000). AID 602399, 2012; in the data active means inhibition above about 26%
# pCIP destab: p/CIP-EGFP fusion destabilizers, primary screen, fluorescence, F442A cells. Q05BA5. 16 h. decrease of EGFP signal, % at 10 µM. actives 0.01% (n = 290,000). AID 1984, 2009;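 active means EGFP signal decrease of at least 30% at 10 µM or well 3 SD below plate mean, unless failing retest; inactive means the rest, including hits failing retest or dose response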
# * = called active by the depositor; x = no result given.
SMILES,SUMO HTRF inh,PHOSPHO1 inh,NadD block,pCIP destab
Cc1ccc(OCc2n[nH]c(=S)n2C2CCCCC2)cc1,6,91*,4,-7
O=C(c1cc(-c2cccc(Cl)c2)nc2ccccc12)N1CCCC1,12,62*,-1,-8
COc1ccc(-c2csc(NC(=O)C3=NN(c4ccccc4)C(=O)CC3)n2)cc1,-4,27,7,-8
Cc1nc(NC(C)c2ccccc2)sc1C(=O)Nc1ccccc1 (centres undefined),-1,61*,-1,-5
COc1cc2c(C#N)c(N3CCCC3)nc(N)c2c(N)n1,x,3,5,-6
COc1ccccc1NS(=O)(=O)c1cc(NC(=O)C2CCC2)ccc1N1CCCCC1,-22,-110,20,-17
CCNC(=O)C1(C)CCN1C(=O)CCc1cccc(Cl)c1 (centres undefined),x,x,-4,x
CCn1c(C)cc(/C=C2/NC(=O)N(Cc3ccccc3F)C2=O)c1C,0,10,25,5
Cc1ccccc1-c1nc2cc(N)ccc2o1,65*,16,-6,-3
Cc1cc(F)ccc1C(O)c1ncc(-c2cccc(OCc3ccccc3)c2)[nH]1 (centres undefined),x,x,12,x
C=CCc1c(C)nc(SC)nc1Nc1ccc(C(C)=O)cc1,-8,74*,2,6
CCCOc1ccc(C(=O)Nc2ccc(N3CCOCC3)cc2N2CCOCC2)cc1OCC,x,x,2,x
Cc1ccccc1OCC(=O)N/N=C/c1ccc(Sc2nc3ccccc3s2)o1,-16,-14,14,-7
COCCCNC(=O)C1C2C=CC3(CN(Cc4ccc(C)cc4)C(=O)C13)O2 (centres undefined),-5,60*,-7,-6
COc1ccc(-n2c(C)cc(/C=C3\SC(=S)NC3=O)c2C)cc1,31,24,45*,-23
Cc1cc2nc(/C=C/c3cccnc3)[nH]c2cc1C,32,30,-1,-11
COc1ccc(NC(=O)N(C)C[C@H]2Oc3ccc(NS(=O)(=O)c4c(C)noc4C)cc3C(=O)N([C@H](C)CO)C[C@@H]2C)cc1,x,x,1,x
COc1cc(NS(=O)(=O)c2ccc(C)cc2)c2c(c1N)C(=O)c1ccccc1C2=O,x,x,15,x
Nc1nc2c(ncn2[C@@H]2O[C@H](CNC(=O)[C@H](N)Cc3ccccc3)[C@@H](O)[C@H]2O)c(=O)[nH]1,x,x,0,x
Cc1cc(C)c(S(=O)(=O)/N=C2\C=C(Nc3ccc(C(=O)O)cc3)C(=O)c3ccccc32)c(C)c1,47,28,31*,-3
CCn1ccc(C(=O)NCCCN2CCCC2=O)n1,2,65*,-10,-4
O=C(O)c1ccccc1N/N=C/c1c(Sc2nnnn2-c2ccccc2)nc2ccccn2c1=O,2,16,3,-426
NC(=O)c1c(/N=C/c2cccnc2)sc2c1CCCC2,1,77*,8,-9
Fc1ccc(-c2nc3cnccn3c2NC2CCCC2)cc1,54*,41,0,-13
Cc1ccc2cc(C(c3nnnn3C(C)(C)C)N3CCCCCC3)c(=O)[nH]c2c1 (centres undefined),56,102*,-2,-5
SMILES,SUMO HTRF inh,PHOSPHO1 inh,NadD block,pCIP destab
O=C(Nc1nc2ccccc2s1)c1cccc(S(=O)(=O)N2CCc3ccccc32)c1,11,30,14,-14
COc1ccc(-c2nc(SCC(=O)Nc3cc(C)on3)n[nH]2)cc1,50*,31,-2,-11
CSc1ccc(CNC(=O)C2(C)CCCN2CC(C)C)cc1 (centres undefined),x,x,-4,x
CCOC(=O)c1[nH]c2ccc(C)cc2c1NC(=O)CN1CCCCC1,2,-1,4,11
Cn1c(CN2CCN(C(=O)c3ccco3)CC2)nc2cc([N+](=O)[O-])ccc21,14,66*,5,12
CCOc1ccc(NC(=O)c2ccc3c(c2)S(=O)(=O)N=C2CCCCCN23)cc1,x,x,0,x
CC1(c2ccccc2)CC(C)(C)N2C(=O)/C(=C3\SC(=S)NC3=O)c3cccc1c32 (centres undefined),17,6,35*,4
CC(=O)c1ccc(Nc2nc(C(N)Cc3ccc(Cl)cc3)cs2)cc1 (centres undefined),x,x,0,x
Oc1sc(C=Nc2ccc(F)cc2)c2ccccc12,-14,65*,-3,-204
Cc1nc(C)c(-c2csc(Nc3ccccn3)n2)s1,7,26,-5,-9
C(=C\c1ccccc1)/CSc1nnc(-c2ccncc2)n1Cc1ccco1,23,64*,9,-16
Cc1ccc(S(=O)(=O)c2nc(-c3cccs3)oc2SCC(N)=O)cc1,3,60*,-4,2
COc1c(C)cc(C(O)c2ncc(-c3ccccc3C)[nH]2)cc1C (centres undefined),x,x,5,x
